The values that follow come from PubChem BioAssay (NCATS).

Results filed as inconclusive are left out. Where a call stands in place of a potency, no number is given. Unmarked numbers belong to inactive results. Activity calls are given as the source filed them. Calls come from the whole dose curve; as a rule, active = well fitted curve in the direction sought with a large enough effect; inconclusive = small, poorly fitted or top-dose-only effect, or another doubt; inactive = no such curve, though single readings can be large; an effect the other way counts as inactive or inconclusive.

A short description of assay [1]: Confirmatory qHTS for small molecule stabilizers of the endoplasmic reticulum resident proteome: Secreted ER Calcium Modulated Protein (SERCaMP) assay (AID 1508628). Note: potency is the fitted concentration of half-maximal effect; nearly all actives have a fitted effect of over 40% in size. In outline: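 Reporter secretion upon ER calcium depletion (100 nM thapsigargin, 4 h, 37C) is measured as medium luminescence with coelenterazine, after 16 h compound pretreatment of SH-SY5Y-GLuc-SERCaMP cells; primary at three concentrations up to 38.3 uM, follow-up at 11 (up to 76.6 uM).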
(In general: In qHTS, concentration-response curves come from the screen itself.)

Another assay has as its target Papain (Carica papaya) (UniProt P00784). Put plainly: Primary qHTS assay for inhibitors of the protease papain (AID 1645873).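 Note: papain turnover of Z-FR-AMC read as the AMC fluorescence gain over 10 min; series mostly up to about 50 µM.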
Assay [2] is described as follows: Cell Viability qHTS for small molecule stabilizers of the endoplasmic reticulum resident proteome (AID 1508629).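 Note: human SH-SY5Y neuroblastoma cells carrying the GLuc-SERCaMP reporter; compound exposure about 46 h in total before the viability read.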 Particulars: cell viability counter-screen, 100 nM thapsigargin for final 4 h.
A short description of assay [3]: Primary qHTS for small molecule stabilizers of the endoplasmic reticulum resident proteome: Secreted ER Calcium Modulated Protein (SERCaMP) assay (AID 1508630). Note: potency is the fitted concentration of half-maximal effect. In outline: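 The SH-SY5Y reporter protocol was run at 3 concentrations up to 38.3 uM (primary) or 11 concentrations (follow-up): 16 h compound, 100 nM thapsigargin for 4 h, then extracellular luciferase luminescence.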

Assay [4] is described as follows: Counterscreen qHTS for small molecule stabilizers of the endoplasmic reticulum resident proteome: GLuc-NoTag assay (AID 1508627). Note: potency is the fitted concentration of half-maximal effect. In outline:
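Counterscreen line: SH-SY5Y-GLuc-NoTag. Seed, 5 h; compound, 19 h; thapsigargin 100 nM, 4 h; 37C/5% CO2. Readout: secreted GLuc luminescence, coelenterazine 0.07x final, no lysis.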
On the technique in general: Counterscreens check selectivity or assay interference.

Assay [5] concerns the target N-terminal Xaa-Pro-Lys N-methyltransferase 1 (Homo sapiens) (UniProt Q9BV86). Put plainly: Confirmatory qHTS for Inhibitors of N-terminal methyltransferase 1 (NTMT1): MTaseGlo Assay (AID 1645874). Note: potency is the fitted concentration of half-maximal effect; nearly all actives have a fitted effect of over 65% in size. Particulars: NTMT1 enzyme, MTase-Glo SAH luminescence. The procedure, abridged:
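Inhibition was derived from luminescence after SAH-to-ATP conversion, scaled between no-enzyme and DMSO wells, then fitted by 4-parameter Hill. Conditions: 125 nM NTMT1, 100 uM SAM, 1 uM SPKRIA, 30 min RT.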

Sequence of Papain (Carica papaya) (P00784 whole entry, looked up): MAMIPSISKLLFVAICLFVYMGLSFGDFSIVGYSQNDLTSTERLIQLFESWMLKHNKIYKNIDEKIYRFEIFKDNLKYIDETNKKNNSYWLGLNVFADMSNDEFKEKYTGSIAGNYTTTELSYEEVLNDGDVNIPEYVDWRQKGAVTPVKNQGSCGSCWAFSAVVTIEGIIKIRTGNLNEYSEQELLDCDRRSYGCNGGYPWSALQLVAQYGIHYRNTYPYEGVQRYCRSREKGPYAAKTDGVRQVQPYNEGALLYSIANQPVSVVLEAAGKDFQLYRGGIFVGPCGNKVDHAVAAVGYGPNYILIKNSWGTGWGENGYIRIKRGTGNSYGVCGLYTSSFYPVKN
Sequence of N-terminal Xaa-Pro-Lys N-methyltransferase 1 (Homo sapiens) (Q9BV86 whole entry, looked up): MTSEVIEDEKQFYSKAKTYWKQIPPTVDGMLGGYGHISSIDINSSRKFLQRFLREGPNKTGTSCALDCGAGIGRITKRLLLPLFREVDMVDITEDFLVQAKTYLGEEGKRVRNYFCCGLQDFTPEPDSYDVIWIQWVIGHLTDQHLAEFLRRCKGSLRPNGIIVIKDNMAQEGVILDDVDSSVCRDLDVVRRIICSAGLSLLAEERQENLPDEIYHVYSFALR

Take `Oc1cc2c(cc1O)CN(C(=S)NCCc1ccc(Cl)cc1)CCC2`: in assay [1], the Potency is 15.8 µM (active). Also, the Potency entry in the assay with Papain (Carica papaya) is “inactive”.
For `Oc1ccccc1O`, the Potency is 7.08 µM (active) in assay [1] and 25.1 µM (active) in assay [3]. Besides, the max response in assay [2] is -15.9%. Further, in the assay with Papain (Carica papaya), the Potency result is “inactive”.
`OCC1O[C@H]([S-])[C@H](O)[C@@H](O)[C@@H]1O.[Au+]` (stereo not given in full): in assay [3], the Potency entry is “inactive”.
Turning to `N.N.N.N.N.N.N.N.N.N.N.N.N.N.O.O.[Ru+4].[Ru+5].[Ru+5]`, the Potency in assay [4] is 7.08 µM (active); in assay [1], 7.08 µM (active); in assay [5], 27.4 µM (active). For the same compound, the Potency entry with Papain (Carica papaya) was “inactive”.
For the compound `Cc1ccc(O)c(N=Nc2ccccc2)n1`, the Potency entry (in assay [4]; in assay [3]; with Papain (Carica papaya)) was “inactive” in each case.
On to `O=C1/C(=C/c2ccsc2)CC/C1=C\c1cccs1`, for which the Potency entry in assay [3] is “inactive”.
On the same count and under the same terms, then `O=C(c1cc(O)c(O)c([N+](=O)[O-])c1)c1ccccc1F`, with “inactive”; and `O=C1O/C(=C/Br)CCC1c1cccc2ccccc12` (stereo not given), with “inactive”.
Still for that read-out and setting: then `NCC1OC(O[C@H]2[C@H](O)[C@@H](OC3C(O)C(N)CC(N)C3OC3OC(CO)C(O)C(O)C3N)O[C@@H]2CO)C(N)C(O)C1O` (stereo not given in full), with “inactive”; and `CC(COc1ccc(/C=C/c2ccccc2)cc1)[N+](C)(C)C` (stereo not given), with “inactive”; and `C[N+](C)(C)CC(=O)[O-]`, with “inactive”.
`CCNC(=O)[C@H]1O[C@@H](n2cnc3c(N)nc(NCCc4ccc(CCC(=O)O)cc4)nc32)[C@H](O)[C@@H]1O`: the Potency entry in assay [3] was “inactive”.
With `OC[C@H]1O[C@@H](n2cnc3c(Nc4ccccc4)ncnc32)[C@H](O)[C@@H]1O`, in assay [3], the Potency result is “inactive”.
Still for that read-out and setting: then `NC(=S)NCCC[C@H](N)C(=O)O`, with “inactive”.
In the case of `CCCCC/C=C\CC(O)/C=C/c1cccc(CC(O)CCCCO)n1` (stereo not given), the Potency result in assay [3] is “inactive”.
Still for that read-out and setting: as for `C#CCN1C(C)=C(C(=O)OC)C(c2cccc([N+](=O)[O-])c2)C(C(=O)OCC)=C1C` (stereo not given), the entry is “inactive”.
